# High-throughput results (PubChem BioAssay)
# HTR5A inv ctr = inverse agonist of human HTR5A in OPRM1-OPRD1 counter-screen; P47898; HTR5A cell line, luminescence, inverse agonism; inhibition, % at 9.3 µM; actives 0.083% (n = 340,000); in the data active = inhibition mostly above about 23%, no sharp cut-off; inactive = mostly below about 18%;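 also: 0% = cells with DMSO and 100% = no-cell wells with DMSO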
# OPRM1-OPRD1 inv = inverse agonist of human OPRM1-OPRD1 heterodimerization; actives 0.21% (n = 340,000); inhibition, % at 9.3 µM; AID 504357; cell-based MOR-DOR heterodimer luminescence, inverse agonism; P35372+P41143; in the data active = inhibition above about 22%, passing the limit was not always enough;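 also: 0% = cells with DMSO and 100% = wells without cells with DMSO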
# Target sequence (P35372 whole entry, looked up): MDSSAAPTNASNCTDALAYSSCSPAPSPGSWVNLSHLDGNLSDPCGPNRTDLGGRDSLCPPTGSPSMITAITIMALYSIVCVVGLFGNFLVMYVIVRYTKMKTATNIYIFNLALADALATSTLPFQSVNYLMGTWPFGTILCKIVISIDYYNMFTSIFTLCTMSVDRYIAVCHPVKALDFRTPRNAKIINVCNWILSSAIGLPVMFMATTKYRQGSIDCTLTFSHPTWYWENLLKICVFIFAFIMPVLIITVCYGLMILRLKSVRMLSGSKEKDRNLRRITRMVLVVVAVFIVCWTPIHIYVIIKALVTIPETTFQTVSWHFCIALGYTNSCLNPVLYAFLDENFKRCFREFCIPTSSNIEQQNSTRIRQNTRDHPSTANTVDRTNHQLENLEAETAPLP
# Target sequence (P41143 whole entry, looked up): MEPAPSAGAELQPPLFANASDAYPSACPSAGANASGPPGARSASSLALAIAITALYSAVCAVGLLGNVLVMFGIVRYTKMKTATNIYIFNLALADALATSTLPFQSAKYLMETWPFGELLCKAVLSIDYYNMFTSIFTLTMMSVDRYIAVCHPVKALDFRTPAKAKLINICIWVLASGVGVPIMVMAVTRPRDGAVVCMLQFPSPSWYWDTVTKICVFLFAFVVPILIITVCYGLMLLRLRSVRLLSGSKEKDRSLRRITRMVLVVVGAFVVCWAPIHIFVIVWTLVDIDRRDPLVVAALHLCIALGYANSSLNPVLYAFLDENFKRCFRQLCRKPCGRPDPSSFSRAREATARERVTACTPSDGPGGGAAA
# HTR5A ag ctr = counter-screen for OPRM1-OPRD1 agonists: human HTR5A agonism; P47898; activation, % at 9.3 µM; HTR5A agonist assay, luminescence, cell-based; actives 0.61% (n = 340,000); in the data active = activation mostly above about 9.5%, no sharp cut-off; inactive = mostly below about 7.6%;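 also: 0% = cells with vehicle only and 100% = reference agonist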
# MOR-DOR ag = OPRM1-OPRD1 heterodimerization agonism; P35372+P41143; cells, luminescence; activation, % at 9.3 µM; actives 0.3% (n = 340,000); in the data active = activation above about 18%;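 also: 0% = vehicle-treated cells and 100% = reference agonist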
# Active calls of the source: *. Shown are actives, neighbours in structure and some others; about 1.1% of the full set was active somewhere.
SMILES,HTR5A inv ctr,OPRM1-OPRD1 inv,HTR5A ag ctr,MOR-DOR ag
CCN1CCN(C(CNS(=O)(=O)c2ccc(Br)cc2)c2cccnc2)CC1 (configuration not stated),8,14,12*,-3
COc1cccc(-c2nc(CS(=O)(=O)CC(=O)Nc3cc(F)ccc3F)c(C)o2)c1,-14,-2,11*,0
CCc1cccc(NS(=O)(=O)c2c(C)nc3sc(CC)nn3c2=O)c1,8,-4,-3,1
CC(=O)NC1C(=O)N=C(SCC(=O)Nc2c(C)cccc2C)NC1=O (configuration not stated),5,15,-2,-3
C#CC(=O)N(c1cccc(OC)c1)C(C(=O)NC1CCCC1)c1cccs1 (configuration not stated),-35,-159,28*,28*
CC(=O)Nc1ccc(S(=O)(=O)NC2(C(F)(F)F)NC(=O)N(C3CCCCC3)C2=O)cc1 (configuration not stated),12,-2,10*,0
O=C(N/N=C/c1cccc(O)c1)c1csc2ccccc12,13,-11,1,3
Cc1cccc(N(C)C(=O)COc2cc(=O)n(C)c3ccccc23)c1,-31,4,11*,-1
COc1cc(NC(=O)c2cc(C)on2)cc(OC)c1OC,12,-3,-1,0
C=C1CCN(c2ccc(C(=O)NCc3ccc(OC)cc3)cc2[N+](=O)[O-])CC1,-12,7,-1,-1
C/C(=N/NS(=O)(=O)c1cc(C)ccc1C)c1c[nH]c2ccccc12,-5,-4,12*,1
CCCCOc1ccc(-c2c(C(=O)Nc3ccccc3)c(C)[nH]c(=S)c2C#N)cc1,-35,-23,14*,3
Cn1c2c(c3ccccc31)CCN1CCC[C@]21c1ccccc1,-3,-46,1,9
Cn1c(SCC(=O)c2ccccc2)nc2cccnc21,12,-11,9.7*,2
O=C(C#Cc1ccccc1)Nc1ccc(F)cc1,-30,15,9.0*,-3
Cc1cc(=O)oc2cc(OCC(=O)Nc3ccc(CN4CCOCC4)cc3)c(Cl)cc12,-7,-8,0,2
O=C(O)CNS(=O)(=O)Cc1ccccc1,1,11,1,-2
O=C(O)c1ccc(CNS(=O)(=O)c2ccc3ccccc3c2)cc1,-26,4,9.9*,0
COc1ccc(C2C(O)C(c3c[nH]c4ccccc34)=NN2C(=O)CCl)cc1 (configuration not stated),-150,-320,56*,60*
COc1ccccc1NC(=S)N(Cc1ccccc1)Cc1cccs1,12,-2,9.3*,0
Cc1cccc(NC(=O)c2ccc(Cl)c(S(=O)(=O)N3CCCCC3)c2)n1,-18,-5,7,1
COCCn1c(SCC(=O)NCc2ccc(F)cc2)nc2ccccc21,-24,1,13*,0
CCN1C(=O)CS/C1=N\S(=O)(=O)c1ccc(Cl)cc1,-1,5,0,-1
Cc1cc(C)cc(NC(=O)c2cccc3c2C(=O)N(C2CCCCC2)C3)c1,16,9,1,-2
C/C(=N\Nc1ccc(S(=O)(=O)N2CCCCC2)cn1)c1cccc(Br)c1,4,-25,-1,6
SMILES,HTR5A inv ctr,OPRM1-OPRD1 inv,HTR5A ag ctr,MOR-DOR ag
COc1nc(OC)nc(N2CCC(NC(=O)C(Cc3ccc(C(C)C)cc3)NC(C)=O)CC2)n1 (configuration not stated),20,11,11*,-2
CCC1Nc2ncnc(N3CCN(c4ccccc4)CC3)c2N(Cc2ccc(OC)cc2)C1=O (configuration not stated),52*,57*,-16,-12
N/C(=N\OC(=O)/C=C/c1ccccc1Cl)c1ccccn1,4,-3,0,1
CC(=O)c1c(C)n(CC(=O)NCc2ccco2)c2ccccc12,9,-3,9.8*,1
O=C(NCc1cnn(-c2ccc(F)cc2)c1)C1CCC(=O)N(C2CC2)C1 (configuration not stated),9,19,-1,-4
Cc1ccc(Nc2nc(N)nc(CCl)n2)c(C)c1,-27,-300,63*,61*
Cc1ccc(-c2nnc(N3CCN(c4ccccn4)CC3)c3ccccc23)cc1,-12,3,13*,-1
CCCCc1cc(=O)oc2cc(OCC(=O)Nc3ccccn3)ccc12,-12,8,8,-1
CCC(C)(C)C(=O)Nc1ncc(S(=O)(=O)c2ccc([N+](=O)[O-])cc2)s1,-38,-55,3,9
O=C1CCN(C(=O)Nc2cccc(Cl)c2)N1,18,2,11*,0
CC(=O)Nc1ccc(NC(=O)CSc2nc(=O)n(Cc3cccnc3)c3c2CCC3)cc1,10,5,-4,-1
O=C(Nc1ccc(N2CCN(C(=O)c3cccs3)CC2)cc1)c1cccc(F)c1,-13,-14,4,2
Cc1ccc(C(=O)C2CCN(C(=S)NCCCOC(C)C)CC2)cc1,1,4,0,-1
Cc1nn(C(C)C(=O)c2cccc(Cl)c2)c(C)c1[N+](=O)[O-] (configuration not stated),14,7,0,-1
O=C(CN1CCCCC1)NC1CCc2cc3c(cc21)CCC3 (configuration not stated),3,-2,3,0
COc1ccccc1NC(=O)COC(=O)c1cc2c(s1)CCC2,13,-5,0,1
Cc1nn(C2CCS(=O)(=O)C2)c(C)c1CN(C)C(=O)c1ccc(S(=O)(=O)N(C)C)cc1 (configuration not stated),-16,1,6,0
O=C(NC1CC1)C1CCN(C2CCN(C(=O)CCOc3ccccc3)CC2)CC1,5,-3,5,0
CC/C(Cc1ccccc1)=N/NC(=O)CNC(=O)c1ccc(Cl)cc1Cl,9,2,6,0
CCOC(=O)/C(=C/c1ccc(OC(F)F)cc1)C1=Nn2c(nnc2-c2ccc(Cl)cc2)SC1,-34,-27,8.4*,5
CCn1c(N2CCN(S(=O)(=O)c3ccccc3C(F)(F)F)CC2)nc2ccccc21,-62,-12,13*,2
c1ccc(-c2csc(Nc3ncccn3)n2)cc1,1,-20,5,4
CC[C@]12c3[nH]c4cc(-c5ccco5)ccc4c3CCN1C(=O)[C@@H](CC(=O)NCc1ccco1)C[C@@H]2C(=O)N1CCN(C(=O)C2CC2)CC1,-15,6,4.4*,-1
CN(C)C(CNC(=O)c1cc(S(=O)(=O)N(C)c2ccccc2)ccc1Cl)c1ccccc1 (configuration not stated),-17,4,6,-1
CC1CCCC/C1=N\NS(=O)(=O)c1ccc(Br)cc1 (configuration not stated),-87,-17,11*,3
O=C(Cc1c[nH]c2ccccc12)NCc1ccncc1,17,2,11*,0
COc1ccccc1-n1c(=S)sc2c(=O)n(Cc3ccco3)c(SC)nc21,-12,-7,10*,1
Cc1nn(-c2ccccc2)c(C)c1NC(=O)COc1ccc2ccccc2c1,-14,-8,10*,1
